Laboratory results taken from PubChem BioAssay (NCI).
Several values for one entry are separate records, joined by “and”; a condition that tells them apart may be missing. Equal values may be shown once. About 79,000 compounds went through this panel and 15% of them were active in at least one assay; those are over-represented in the sample as a whole. Some compounds were tested as several samples or in several runs, with calls that do not always agree. Activity calls are given as the source filed them. Rule as the data show it: active = growth inhibition above about 70%; inactive = the rest. Where a SMILES comes first, the peptide text is derived from it. The star is where a group is joined. Fmoc = O=C(OCC1c2ccccc2-c2ccccc21)*; Boc = CC(C)(C)OC(=O)*; OtBu = CC(C)(C)O*

Legend:
[1] = NCI Yeast Anticancer Drug Screen. Data for the rad50 strain (AID 155);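 also: 0% = growth of vehicle-only cultures of the same strain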; details: S. cerevisiae rad50 strain growth inhibition; at 50.0 µM; stronger effect = higher value
Procedure, shortened: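 Vehicle-treated cultures provide the reference for the growth inhibition reported for compound-exposed, repair-deficient yeast.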

[2] = NCI Yeast Anticancer Drug Screen. Data for the mec2-1 strain (AID 157); details: S. cerevisiae mec2-1 strain, at 50.0 µM, stronger effect = higher value
Procedure, shortened: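 Using mec2-1 yeast: add compound, measure growth, express inhibition versus vehicle-treated cultures.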

[3] = NCI Yeast Anticancer Drug Screen. Data for the sgs1 mgt1 strain (AID 161);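 also: 0% = growth of cultures given vehicle only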; details: S. cerevisiae sgs1 mgt1 strain, at 50.0 µM, stronger effect = higher value
Procedure, shortened: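 This yeast growth screen uses a strain with defined DNA-repair lesions; compound-treated growth is compared with vehicle-treated growth.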

[4] = NCI Yeast Anticancer Drug Screen. Data for the cln2 rad14 strain (AID 165);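 also: 0% = growth equal to vehicle treated cultures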; details: S. cerevisiae cln2 rad14 strain, at 50.0 µM, stronger effect = higher value
Procedure, shortened: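 Yeast strain cln2 rad14, bearing defects in cell cycle control and DNA repair, serves as the test system; values reflect growth inhibition compared with vehicle.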

[5] = NCI Yeast Anticancer Drug Screen. Data for the bub3 strain (AID 167); details: S. cerevisiae bub3 mutant strain, at 50.0 µM, stronger effect = higher value
Procedure, shortened: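 Mutant yeast screening strain plus compound; vehicle-treated cultures serve as the 0% inhibition reference.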

[6] = NCI Yeast Anticancer Drug Screen. Data for the mlh1 rad18 strain (AID 175); details: S. cerevisiae mlh1 rad18 strain growth inhibition; at 50.0 µM; stronger effect = higher value
Procedure, shortened: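 Steps: expose repair-defective yeast to compound; measure growth; express inhibition against vehicle-treated controls.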

Measured: growth inhibition

CC1(O)C(=O)OC(CO)C1O (stereo unspecified)
inactive: [1] 1.4% and 7.1% | [2] 1.6% and 7.15% | [3] -3.45% and -1% | [4] -15.8% and -6.6% | [5] -5.65% and 2.4% | [6] 5.1% and 3.25%

CCN1C(=O)C=CC1=O
inactive: [1] 3.4% and -19.9% | [2] -2.55% and 13.7% | [3] 11.8% and -8.5% | [4] 6.8% and -30% | [5] 8.8% and -25.5% | [6] 3.55% and -15.4%

O=C(O)CCC(=O)c1ccc2ccccc2c1
inactive: [1] 60% and 8.8% | [2] 21.6% and 6.95% | [3] 44.8% and -5.7% | [4] 11.2% and -14.1% | [5] 9.15% and -23.1% | [6] 44.2% and 40.7%

OC1COCOC1C1OCOCC1O (stereo unspecified)
inactive: [1] 11.2% and -5.6% | [2] -2.7% and -8.35% | [3] 2.3% and 19.4% | [4] -18.2% and -29% | [5] -1.9% and -4.2% | [6] -5.6% and -0.85%

CCOc1ccc(C=O)cc1OC
inactive: [1] -29.6% and -0.5% | [2] -53.1% and -10.4% | [3] -52.6% and 0.25% | [4] -6.4% and 4.25% | [5] -26.9% and -0.4% | [6] -11.4% and 0.1%

NC(C(=O)O)C(CC(=O)O)C(=O)O (stereo unspecified)
inactive: [1] 1.8% and 9.2% | [2] -2.1% and 11.2% | [3] -1.95% and -2.75% | [4] -57% and -40% | [5] -10.9% and -0.05% | [6] 16.4% and 9.75%

COc1ccc(/C=C\c2cc(OC)c(OC)c(OC)c2)cc1OC(=O)C(N)CCC(=O)O (stereo unspecified)
inactive: [1] -5.3% and 8.35% | [2] -18.3% and -10.8% | [3] -0.6% and -3.85% | [4] 21.9% and 6.7% | [5] -19.6% and 34%
79.2% (active) and 3.3% (inactive): [6]

O=C(O)C(Cc1ccccc1)Cc1ccccc1
inactive: [1] -11.6% and 20.8% | [2] 4.6% and 3.1% | [3] -14.4% and 9.8% | [4] -40.1% and 29.2% | [5] -22.9% and 43.5% | [6] 3.75% and 35.2%

O=C(CCl)NC(Cc1c[nH]c2ccccc12)C(=O)O (stereo unspecified)
inactive: [1] -7.95% and 9.8% | [2] -50.7% and -0.75% | [3] 1.1% and -0.95% | [4] 23.3% and 14.8% | [5] -10.2% and 8.7% | [6] 4.25% and -1.05%

COc1cc([N+](=O)[O-])c(S(=O)(=O)O)cc1N
inactive: [1] -7.95% and 30.1% | [2] 22.8% and 6.65% | [3] -11.8% and -0.8% | [4] -23.7% and 16.8% | [5] 7.2% and 16.3% | [6] -0.75% and 38.9%

Nc1nc(N)c2ncn(C3OC(CO)C(OC4OC(CO)C(O)C(O)C4O)C(O)C3O)c2n1 (stereo unspecified)
inactive: [1] -0.55% and -12.2% | [2] 12.8% and 7.45% | [3] 2.45% and -27.6% | [4] -2.65% and -19.2% | [5] 1.8% and -17.8% | [6] 22.3% and -10.3%

Cc1ccc(S(=O)(=O)N2CCCCCC2)cc1
inactive: [1] 10.8% and -9.2% | [2] 15.8% and -2.65% | [3] -13.7% and -5.75% | [4] 1.6% and -7.75% | [5] -6.7% and -2.85% | [6] -10.6% and -0.45%

Cc1cc(C)c(C(=O)C(C)C(c2ccccc2)c2ccc(Cl)cc2)c(C)c1 (stereo unspecified)
inactive: [1] -16.4% and -14.6% | [2] -19.2% and -5.7% | [3] -12.8% and -16.1% | [4] 17.8% and -2.55% | [5] -8.7% and -10.6% | [6] -15.2% and -2.45%

CC(=O)OC1CCC2(C)C(CCC3(C)C2CCC2C4=CC(C)(C)CCC4(C)CCC23C)C1(C)C (stereo unspecified)
inactive: [1] 14.1% and -0.45% | [2] 10% and -9.7% | [3] -10.7% and -1.75% | [4] 13.4% and -3.6% | [5] 10.6% and -4.15% | [6] 20.1% and 7.15%

O=C(O)/C=C(/Oc1ccc(Cl)cc1Cl)C(=O)O
inactive: [1] 5.8% and 19.7% | [2] -3.25% and 6.45% | [3] 6.35% and 9.85% | [4] -19.9% and 15.4% | [5] 17.9% | [6] 11.8% and 19.7%

COc1cc(NCCCNc2c3ccc(Cl)cc3nc3ccc(OC)cc23)c2ncccc2c1
-4.6% (inactive) and 85.9% (active): [6]
8.15% (inactive) and 70% (active): [3]
-3.5% (inactive) and 79.2% (active): [1]
inactive: [2] -13.9% and 24% | [4] -0.35% and 54.1% | [5] -18.2% and 50.2%

CC(C)(SCc1ccccc1)C(N)C(=O)O (stereo unspecified)
inactive: [1] 8.05% and -6.85% | [2] 10.3% and -17% | [3] 1.65% and -33.1% | [4] 2.2% and -33.8% | [5] -3.45% and -31.3% | [6] 6.1% and -10.3%

CC(C)(C)OC(=O)CCC(NC(=O)OCC1c2ccccc2-c2ccccc21)C(=O)NC(Cc1c[nH]c2ccccc12)C(=O)NC(CCCCNC(=O)OC(C)(C)C)C(=O)N1CCCC1C(=O)NCC(N)=O (stereo unspecified) (Fmoc-E(OtBu)WK(Boc)PG-NH2; configuration not given here)
inactive: [1] -24.2% and -27.9% | [2] -23.1% and -22.1% | [3] -12.7% and -17% | [4] 5.7% and 12.8% | [5] -16.6% and -4.35% | [6] -17.8% and -22.2%

O=c1oc2c(O)c(O)cc3c(=O)oc4c(O)c(O)cc1c4c23
inactive: [1] 25.8% and 6.65% | [2] 18.6% and -20.1% | [3] 34.7% and -10.7% | [4] 19% and -8.75% | [5] 29% and -35.9% | [6] -8.1% and -19.1%

O=C(O)c1cc([N+](=O)[O-])c2c(c1)P(=O)(O)c1cc(C(=O)O)cc([N+](=O)[O-])c1O2
inactive: [1] 19.9% and 10.8% | [2] -1.35% and 3.05% | [3] 7.65% and 4.55% | [4] 5.9% and 4.05% | [5] -0.6% and -2.1% | [6] 13.7% and 7.85%

NCCC(=O)c1ccccc1
inactive: [1] -8.25% and 0.05% | [2] -4.2% and 6.2% | [3] -14.6% and -1.4% | [4] -17.4% and 7.65% | [5] -19.5% and 7.95% | [6] -2.7% and 25.3%

O=c1nc(-c2ccccc2)cc(CC(O)(c2ccc(C(F)(F)F)cc2)c2ccc(Cl)c(Cl)c2)[nH]1 (stereo unspecified)
inactive: [1] 1.8% and 28.8% | [2] 15% and 15.4% | [3] 5.55% and 25.8% | [4] -17.8% and -26.6% | [5] 25.7% and 54.4% | [6] 8.35% and 11.3%

CC(C)N=C(N)C(N)=NC(C)C
inactive: [1] 20.1% and -65.4% | [2] -18% and 6.55% | [3] -2.5% and -13.2% | [4] -67.2% and -46.5% | [5] 1.8% and -11.1% | [6] -14.6% and -16.9%

OC1CCCC(O)C1O (stereo unspecified)
inactive: [1] 1.25% and 6.1% | [2] -2.7% and -12.9% | [3] 14.1% and 9.8% | [4] -7.2% and -2% | [5] 3.9% and 20.6% | [6] -2.65% and -4.4%

O=C1O/C(=C(/C(=O)O)c2ccc(O)cc2)C(O)=C1c1cc2c3c(c(O)cc(C4=C(O)/C(=C(\C(=O)O)c5ccc(O)cc5)OC4=O)c3c1)OC2=O
inactive: [1] -12.8% and -7% | [2] -7.25% and -10.4% | [3] -8.55% and 5.6% | [4] -0.65% and -9.85% | [5] -5% and -1.65% | [6] 3.4% and 4.6%

COC1OC(COC(=O)c2ccccc2)C(OC(=O)c2ccccc2)C1OC(=O)c1ccccc1 (stereo unspecified)
inactive: [1] -15.4% and 7.8% | [2] -2.5% and -10.2% | [3] -3.65% and -3.95% | [4] -28.1% and -21.9% | [5] 15.9% and -0.85% | [6] 9% and 4.6%
